In PubChem BioAssay (EPA / NIEHS):
Results filed as inconclusive are left out. Calls of active or inactive are those of the source. The calls were made as follows: active = hit-call score of the fitted dose curve at least 0.9, where 1 is the maximum; inconclusive = response in the unintended direction; inactive = score below 0.9.

Target: Cytochrome P450 2C19 (Homo sapiens) (UniProt P33261)
Assay: NVS_ADME_hCYP2C19: NovaScreen (NVS) CYP450-related Enzyme Activity (ADME) Assay for human CYP2C19 (AID 2283113);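 as to AC50: potency for inhibition seen as loss of fluorescent signal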
Method in brief: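 Recombinant insect-cell-expressed enzyme, fluorescent substrate, 1 h after chemical addition, fluorescence intensity. Baseline = acetonitrile vehicle; activity scored as signal loss. Primary HTS single concentration 10 uM, duplicate; actives retested in concentration series.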

SMILES	AC50	outcome
CCCCCCOC(=O)CC(CC(=O)OCCCCCC)(OC(=O)CCC)C(=O)OCCCCCC	2.71 µM (active)	
Cc1nccn1-c1ccc(Sc2cccc(C3(C(N)=O)CCOCC3)c2)cc1	5.95 µM (active)	
CCCCCCCCCC	5.72 µM (active)	
C=CCc1cc(S(=O)(=O)c2ccc(O)c(CC=C)c2)ccc1O	0.164 µM (active)	
CCCC(CCC)C(=O)O	10 µM (active)	
NNC(=O)c1ccncc1	1.49 µM (active)	
COCc1nnc(-c2ccc[n+]([O-])c2)n1-c1c(Cl)c(Cl)cc2[nH]c(=O)c(=O)[nH]c12	4.13 µM (active)	
c1ccc(C(O[C@@H]2CCCN(CCc3ccc4c(c3)OCO4)C2)c2ccccc2)cc1	5.04 µM (active)	
CC(C)C(=O)Nc1ccc([N+](=O)[O-])c(C(F)(F)F)c1	3.2 µM (active)	
NC(=O)N1c2ccccc2C=Cc2ccccc21		inactive
CCCOc1ccc(S(=O)(=O)N2CCN(CC)CC2)cc1-c1nc2c(CC)n(Cc3ccccn3)nc2c(=O)[nH]1	1.45 µM (active)	
OCc1c[nH]c2ccccc12	0.574 µM (active)	
